# LAP4 TOR yeast: yeast TOR pathway LAP4-GFP modulation; S. cerevisiae LAP4-GFP multiplex, flow cytometry GFP, 3 h; median GFP as percent of DMSO wells; GFP response vs DMSO, % at 10 µM; actives 0.34% (n = 320,000); AID 2023;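 active means GFP response vs DMSO above a set limit, about the screen mean plus 3 SD, cut at about 150% in these data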
# RPL19A TOR yeast: yeast TOR pathway RPL19A-GFP modulation; S. cerevisiae RPL19A-GFP strain, flow cytometry, 3 h; hits give low values; percent response vs DMSO, % at 10 µM; actives 0.3% (n = 330,000);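 active means percent response vs DMSO below 50%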;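 further: median channel GFP fluorescence of the barcoded RPL19A-GFP strain; ratio of sample median GFP to plate DMSO average so 100% = DMSO; lower means less RPL19A-GFP as with rapamycin TOR inhibition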
# CIT2 TOR yeast: alters CIT2-GFP fluorescence in TOR pathway yeast screen | S. cerevisiae CIT2-GFP strain, flow cytometry, 3 h; 100 means same as DMSO wells | GFP response vs DMSO, % at 10 µM | actives 0.065% (n = 320,000) | AID 2029;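 active means GFP response relative to DMSO above a set limit, near the screen mean plus 3 SD, cut at about 150% in these data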;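 further: ratio of well median GFP fluorescence to mean of DMSO wells on the plate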
# AGP1-GFP MLPCN: yeast TOR pathway AGP1-GFP modulation. S. cerevisiae AGP1-GFP multiplex flow cytometry, 3 h; GFP as percent of DMSO wells. GFP response vs DMSO, % at 10 µM. actives 0.02% (n = 320,000). AID 2066;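 active means GFP response relative to DMSO above a set limit, near screen average plus 3 SD, cut at about 150% in these data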;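 further: median GFP channel fluorescence of the gated AGP1 strain per well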
# MEP2-GFP yeast: modulators of TOR pathway MEP2-GFP in S. cerevisiae | S. cerevisiae MEP2-GFP strain, flow cytometry GFP, 3 h; 100% = DMSO control level | GFP response vs DMSO, % at 10 µM | actives 0.51% (n = 330,000) | AID 2016;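 active means GFP response versus DMSO above a set limit, roughly screen mean plus 3 SD, cut at about 180% in these data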;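 further: median GFP fluorescence of the barcode-gated MEP2-GFP cells per well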
# LAP4 cherry2: reconfirmed LAP4-GFP TOR pathway modulator in yeast; AID 2621; S. cerevisiae LAP4-GFP strain, flow cytometry GFP, 3 h; actives 20% (n = 590); GFP response vs DMSO, % at 10 µM; shares compounds with LAP4 TOR yeast;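 active means GFP signal as percent of the solvent control above about 150%, meaning raised reporter expression, limit read from the data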;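 further: ratio of well median GFP fluorescence to plate DMSO mean so 100% = DMSO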
# MEP2-GFP pick2: second confirmation of modulators of TOR reporter MEP2-GFP in yeast; shares compounds with LAP4 TOR yeast; S. cerevisiae MEP2-GFP strain, flow cytometry GFP, 3 h; GFP response vs DMSO, % at 10 µM; actives 10% (n = 590); AID 2622;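 active means GFP signal above 150% of the solvent control wells, that is a rise of more than half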;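 further: median channel GFP fluorescence of all gated yeast cells per well; ratio of median GFP to plate DMSO average so 100% = DMSO level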
# RPL19A-GFP pick2: reconfirmed modulator of RPL19A-GFP TOR reporter in yeast | shares compounds with LAP4 TOR yeast | S. cerevisiae RPL19A-GFP strain, flow cytometry GFP, 3 h; hits give low values; 100% means same as DMSO wells | GFP response vs DMSO, % at 10 µM | actives 3% (n = 590) | AID 2623;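 active means under 65% GFP response relative to DMSO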;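 further: median GFP channel fluorescence per well over the all cells gate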
# CIT2 GFP CP2: reconfirmed modulator of CIT2-GFP TOR reporter in yeast. GFP response vs DMSO, % at 10 µM. shares compounds with LAP4 TOR yeast. S. cerevisiae CIT2-GFP strain, flow cytometry GFP, 3 h; DMSO control wells read 100%. actives 8% (n = 590);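 active means GFP response vs DMSO above about 150%, limit read from the data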;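 further: median green fluorescence per well over all gated yeast cells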
# AGP1-GFP pick2: second confirmation of modulators of TOR reporter AGP1-GFP in yeast; shares compounds with LAP4 TOR yeast; 590 tested, under 10 active; S. cerevisiae AGP1-GFP strain, flow cytometry GFP, 3 h; percent response vs DMSO, % at 10 µM;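 active means over 150 percent of DMSO response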;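 further: median GFP channel fluorescence over all cells without mother daughter split; sample median GFP divided by mean DMSO control so 100% equals DMSO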
# s288c autofluor: counter-screen for compound autofluorescence in yeast s288c cells; shares compounds with LAP4 TOR yeast; S. cerevisiae s288c, 520 nm autofluorescence, flow cytometry, 3 h; hits give high values; zero means same as solvent-only cells; fluorescence change (kMESF span) at 33 µM; 610 tested, under 10 active;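 active means fluorescence span over the dose series, or activity score, above about 33, limit read from the data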
# Yeast autofl DR: counter-screen for autofluorescence of TOR hits in yeast s288c. fluorescence change (span) at 33 µM. shares compounds with LAP4 TOR yeast. S. cerevisiae s288c parental, compound autofluorescence, flow cytometry, 3 h. 110 tested, under 10 active;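 active means fluorescence change span, or the activity score built from it, above 25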
# TORC1 bypass: wildtype yeast growth loss with TORC1 bypass cells unaffected. S. cerevisiae BY4741 spot growth rating, 48-72 h; hits give low values. 120 tested, under 10 active. growth rating (0-3) at 30 µM. shares compounds with LAP4 TOR yeast;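 active means growth rating at most 1 for wild type yeast while the TORC1 bypass strain still grows fully, rated 3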
# Active calls of the source: *; nt = not tested or not shown; ! = a repeat was not active; [ ] = dose if it differs, or a comment. Compounds with a hit are over-represented: about 0.92% of the library has one in this group of screens.
SMILES,LAP4 TOR yeast,RPL19A TOR yeast,CIT2 TOR yeast,AGP1-GFP MLPCN,MEP2-GFP yeast,LAP4 cherry2,MEP2-GFP pick2,RPL19A-GFP pick2,CIT2 GFP CP2,AGP1-GFP pick2,s288c autofluor,others
Clc1ccc(N=c2ssnc2Cl)cc1,155.8*,86.2,83.3,80.7,87.5,nt,nt,nt,nt,nt,1.84,Yeast autofl DR=0.52;TORC1 bypass=3
Cc1cc(OC(C)C(=O)Nc2ccncc2)ccc1Cl (stereo not given),85.2,93.6,91.6,88.9,95.5,nt,nt,nt,nt,nt,nt,
Cc1cc(C)nc(Nc2n[nH]c(COc3ccccc3)n2)n1,87.7,62.1,101.3,25.4,167.0,101.2,106.5,99.3,104.3,96.4,nt,
CC1CCN(C(=O)c2ccccc2NC(=O)c2cccc(S(=O)(=O)N(C)C)c2)CC1,99.2,99.3,101.6,100.3,95.7,nt,nt,nt,nt,nt,nt,
Cc1cc(C(=O)Nc2ccc3c(c2)OCO3)no1,98.3,97.5,156.7*,111.1,103.5,103.8,109.8,101.5,100.7,101.0,nt,
O=C(NNC(=S)NC(=O)C12CC3CC(CC(C3)C1)C2)c1ccncc1,181.7*,82.7,nt,93.7,117.3,nt,nt,nt,nt,nt,1.5,
Cc1ccc(C)c(N2C(=N)S/C(=C\c3ccc(-c4ccccc4C(=O)O)o3)C2=O)c1,110.1,98.9,103.0,101.9,108.0,nt,nt,nt,nt,nt,nt,
COc1ccc(-c2nn(-c3ccccc3)cc2C(=O)O)cc1N,102.7,101.1,98.2,103.3,103.9,nt,nt,nt,nt,nt,nt,
Cc1cc(-c2cc(C(=O)NC3CCCC3)on2)nc(NC2CCCC2)n1,134.9,91.7,85.7,82.3,85.5,nt,nt,nt,nt,nt,nt,
CCN(CC)c1ccc(/C=C2\C(=O)c3ccc(C(=O)O)cc3C2=O)cc1,234.8*,114.9,227.5*,116.2,323.2*,276.6*,391.3*,120.9,262.8*,106.2,8.92,
CC(C)Cn1c(=O)c(C(=O)Nc2ccncc2)c(O)c2ccccc21,102.7,48.1*,59.1,47.6,93.4,nt,nt,nt,nt,nt,2.04,
COc1ccccc1NC1=C(Cl)C(=O)N(c2ccccc2)C1=O,101.0,103.9,106.0,104.9,113.7,nt,nt,nt,nt,nt,-0.21,
COc1cc(C)nc(NCc2ccccc2)n1,88.8,97.3,nt,104.3,96.5,nt,nt,nt,nt,nt,nt,
C#CCOCCOCCOCCNc1nc(N2CCN(C(=O)CCCCCCCCCCNC(=O)[C@H](CCCCN)n3cc(C)nn3)CC2)nc(N2CCN(C(=O)CCCCCCCCCCNC(=O)[C@H](CCCN=C(N)N)n3cc(C[C@@H](C)CC)nn3)CC2)n1,191.5*,81.2,75.7,90.0,99.2,102.2,169.4*,85.4,94.6,109.1,0,
COc1ccc(N2C(=O)C(Cl)=C(Nc3ccc(OC)cc3OC)C2=O)cc1,83.8,94.7,79.1,89.0,90.6,nt,nt,nt,nt,nt,nt,
CCn1c(=O)c([N+](=O)[O-])c(NCCN(C)C)c2ccccc21,100.4,102.0,91.5,108.5,111.0,nt,nt,nt,nt,nt,nt,
CC(C)Oc1ccc(C(=O)NCc2cccs2)cc1,168.6*,79.0,85.7,104.4,92.7,101.9,98.2,100.4,92.7,97.9,nt,
Cc1cc(C2CCCCC2)n(O)c(=O)c1,191.8*,99.9,60.8,84.4,91.3,187.4*,120.5,104.2,73.7,113.3,0,
CC(=O)Nc1ccc(NC(=O)C(C)OC(=O)CNC(=O)c2ccc(-c3ccccc3)cc2)cc1 (stereo not given),102.0,95.5,92.8,104.8,94.7,nt,nt,nt,nt,nt,nt,
C#CCOCCOCCOCCNc1nc(N2CCN(C(=O)CCCCCCCCCCNC(=O)[C@H](CCCCN)n3cc(CCO)nn3)CC2)nc(N2CCN(C(=O)CCCCCCCCCCNC(=O)[C@H](CCCCN)n3cc(C[C@@H](C)CC)nn3)CC2)n1,161.1*,75.6,101.3,99.9,104.7,119.2,152.0*,94.0,111.2,109.9,0.31,
Nc1nc(NCC2CCCO2)nc(Nc2cccc(F)c2)c1[N+](=O)[O-] (stereo not given),114.3,98.1,98.1,96.4,94.1,nt,nt,nt,nt,nt,nt,Yeast autofl DR=0.06;TORC1 bypass=3
Cc1cc(C(=O)COC(=O)c2ccc[nH]c2=O)c(C)n1-c1ccccc1F,137.7,55.0,84.5,41.4,115.9,155.3*,131.0,92.9,105.7,77.7,2.4,Yeast autofl DR=1.17;TORC1 bypass=3
O=[N+]([O-])c1ccc(-c2cn3nc(-c4ccccc4)c(-c4ccccc4)nc3n2)cc1,170.7*,105.1,118.6,50.4,260.9*,nt,nt,nt,nt,nt,3.13,
O=C1C2C3C=CC(C3)C2C(=O)N1/N=C/c1cc(Br)cc([N+](=O)[O-])c1O (stereo not given),179.9*,93.4,91.3,84.8,104.9,142.3,123.1,95.8,125.5,95.0,nt,
Cc1cccc(Nc2nc(-c3ccccn3)cs2)n1,173.0*,68.4,79.6,68.1,99.0,nt,nt,nt,nt,nt,1,
SMILES,LAP4 TOR yeast,RPL19A TOR yeast,CIT2 TOR yeast,AGP1-GFP MLPCN,MEP2-GFP yeast,LAP4 cherry2,MEP2-GFP pick2,RPL19A-GFP pick2,CIT2 GFP CP2,AGP1-GFP pick2,s288c autofluor,others
COc1ccc(OCCCC(=O)Nc2nc(-c3ccccn3)cs2)cc1,108.3,97.3,100.6,99.0,100.5,nt,nt,nt,nt,nt,nt,
O=C(Oc1oc(-c2ccco2)nc1C=Nc1ccccc1)c1ccoc1,216.8*,90.8,86.6,72.5,86.8,nt,nt,nt,nt,nt,-9.58,
CCN(CC(=O)NC(C)(C)C)C(=O)COc1c(Cl)cc(Cl)c2ccc(C)nc12,227.0*,87.5,81.3,85.5,97.0,nt,nt,nt,nt,nt,1,
COc1cccc(-c2cc(Nc3cc(C)[nH]n3)nc(NCc3ccccc3)n2)c1,nt,nt,nt,nt,nt,nt,nt,nt,nt,nt,nt,TORC1 bypass=3
O=C(Nc1cccc(N=Cc2cc(Br)cc(Br)c2O)c1)c1ccco1,189.9*,71.2,85.0,86.1,96.2,146.3,127.5,71.3,116.8,98.6,nt,
Cc1c(NC2=C(Cl)C(=O)N(c3ccccc3)C2=O)c(=O)n(-c2ccccc2)n1C,142.7,97.3,95.4,98.6,96.9,nt,nt,nt,nt,nt,0.4,
O=[N+]([O-])c1c(Nc2ccccn2)cc(Cl)c2nonc12,673.6*,162.0,455.8*,133.8,951.3*,nt,nt,nt,nt,nt,37*,
COc1ccc([C@]2(C(C)C)ON(c3ccccc3C(F)(F)F)C2=O)cc1,106.8,96.1,91.8,94.5,95.2,114.4,106.5,101.3,114.2,108.1,-0.1,
O=C(O)c1cccc(-n2cccc2/C=C\[N+](=O)[O-])c1,103.0,96.2,109.9,101.5,98.0,nt,nt,nt,nt,nt,nt,
COc1ccc(-c2cc(C(F)F)n3ncc(C(=O)NCC4CCCO4)c3n2)cc1 (stereo not given),89.2,91.6,173.9*,73.2,92.6,99.2,99.6,99.7,105.7,95.5,nt,

# From PubChem BioAssay
